# Methyltransferases: Primary Screen for Target Class Profiling of Small Molecule Inhibitors of Methyltransferases; purified enzyme, MTase-Glo SAH luminescence; active compounds read low; calls only at 40 µM; 25,000 compounds, 3.9% hits; AID 1745853, 2022; call rule not given here
#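 Each enzyme was assayed with SAM and its substrate. SAH formation detected by MTase-Glo luminescence; single-point 40 uM screen[…].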
# MTase-Glo ctr: inhibits MTase-Glo coupling enzymes without methyltransferase; shares compounds with Methyltransferases; 180 compounds, 6% hits; AID 1745851; Potency, µM (highest dose often 57.3 µM), without a hit: at the top dose activity change, negative = inhibition, most hits filed as inhibitors; MTase-Glo coupled enzymes, SAH conversion luminescence, no MTase; active = well fitted inhibition curve with a large enough effect; note: potency is the fitted concentration of half-maximal effect
# Numbers without * were called inactive; i = inactive; + = active, no number; [ ] = another dose, or the depositor's remark. This excerpt belongs to a sample that is enriched for hits. % is set by controls: 0 for no effect and ±100 for the full control effect.
SMILES,Methyltransferases,others
CCCn1c(=O)c2cc(Cl)ccc2n2c(SCC(=O)Nc3ccccc3CC)nnc12,i,
OCC1CN(c2ccncn2)CC12CCN(Cc1cc(F)c(F)c(F)c1)CC2 (stereo not drawn),i,
CC1(C(=O)NC2CCCC2)Cn2c(ccc2-c2ccco2)C(=O)N1CCc1ccc(Cl)cc1 (stereo not drawn),i,
O=C(O)C1Cc2c([nH]c3ccccc23)C(c2ccccc2Br)N1 (stereo not drawn),i,
O=C1NC(=O)/C(=C/c2ccc3nccnc3c2)S1,i,
Cc1nnnn1-c1cccc(C(=O)N2CCCC(O)(CN(C)C)CC2)c1 (stereo not drawn),i,
C=C1C(O)CC2C(C(=O)O)=COC(O[C@@H]3O[C@H](COC(=O)c4ccc(O)cc4)[C@@H](O)[C@H](O)[C@H]3O)C12 (stereo partly drawn),i,
CC1(C(=O)NCc2ccc(F)cc2)Cn2cnc(C(=O)NCc3ccccc3Cl)c2C(=O)N1C1CC1 (stereo not drawn),i,
CCO[C@@H]1OC(=O)C[C@@H]1NC(=O)[C@@H]1CCCN1C(=O)[C@@H](NC(=O)c1ccc(N)c(Cl)c1)C(C)(C)C,i,
Cc1onc(C(=O)NCCc2noc(-c3ccncc3)n2)c1Cn1cc(Cl)cn1,i,
CCOc1ccccc1CN1C(=O)c2c(C(=O)OC)ncn2CC1(C)C(=O)NC1CCCCC1 (stereo not drawn),i,
Cc1cccc(NC(=O)CSc2nnc3n(CCc4ccccc4)c(=O)c4ccccc4n23)c1,i,
CN1CCN(c2ncnc3sc4c(c23)CCNC4)CC1,+,MTase-Glo ctr=15µM*
CCOC(=O)c1cc2n(n1)CC(C)(C(=O)NC1CCCC1)N(c1cc(C)ccc1OC)C2=O (stereo not drawn),i,
CCCc1nc(CN(CC)C(=O)c2ccc(NC(=O)C3CCC3)cc2)no1,i,
CCN(CCCNC(=O)CCc1nnc2n(Cc3ccccc3)c(=O)c3ccccc3n12)c1ccccc1,i,
O=C(C[C@H]1NC(=O)c2ccccc2NC1=O)Nc1ccc(N2CCCS2(=O)=O)cc1,i,
CCn1cc(-c2ccc(Cl)cc2)cc1C(=O)N1CCN(c2ccccn2)CC1,i,
Cn1cc(CN2CCN(c3ccc(C#N)cn3)CC2)c(-c2ccccc2)n1,i,
O=C(C1CCC1)N1CCC(Cc2nncn2Cc2ccccc2)CC1,i,
COc1ccc(F)cc1-c1cccc(C(=O)NCCNC(=O)c2ccccc2Cl)c1,i,
O=C(O)Cc1c(-c2ccccc2)c2cc(Cl)ccc2[nH]c1=O,i,
CN(C)CCOCC1(C)COc2ccc(C(=O)Nc3ccc4[nH]ccc4c3)cc2N1 (stereo not drawn),+,MTase-Glo ctr=-1%[85.7 µM]
CN1C[C@@H](NC(=O)NC2CCCCC2)C[C@H]1c1nc(-c2ccccn2)no1,i,
O=C(COC(=O)C(Cc1c[nH]c2ccccc12)NC(=O)c1ccc(Cl)cc1)c1ccccc1 (stereo not drawn),i,
SMILES,Methyltransferases,others
CC(=O)O[C@@H]1[C@@H](OC(=O)/C=C/c2ccccc2)[C@@H](OC(C)=O)[C@H](O[C@H]2[C@@H]3C=CO[C@@H](O[C@@H]4O[C@H](CO)[C@@H](O)[C@H](O)[C@H]4O)[C@@H]3[C@@]3(CO)O[C@@H]23)O[C@H]1C,i,
CN1C(=O)c2cc(C(=O)Nc3ccccc3Cl)nn2CC1(C)C(=O)NC1CCCCCC1 (stereo not drawn),i,
CC(C)CCn1c(=O)c2ccc(C(=O)NC3CCCCC3)cc2n2c(=O)n(Cc3cccc(F)c3)nc12,i,
CC(C)NC[C@H]1O[C@@H](CO)[C@@H](O)[C@H]1N1CCN(C)CC1,i,
CC(C)(Cc1ccc(F)cc1)NC(=O)CC1C(=O)NCCN1Cc1ccoc1 (stereo not drawn),i,
COc1ccc(-c2nc(N3CCOCC3)cc3c2CN(Cc2ccccc2)C3=O)cn1,i,
COC(=O)c1ccccc1O[C@@H]1O[C@H](CO)[C@@H](O)[C@H](O)[C@H]1O[C@@H]1O[C@@H](C)[C@H](O)[C@@H](O)[C@H]1O,i,
O=C(CCc1ccccc1)N1CCNc2cnc(Nc3cccnc3)nc2C1,+,MTase-Glo ctr=-1%[85.7 µM]
COc1cccc(CNC(=O)Cn2nc3n(Cc4ccccc4)c(=O)c4ccccc4n3c2=O)c1,i,
O=C(Cn1nc(-c2ccccc2)c2ccccc21)N1CCN(c2ccc(F)cc2)CC1,i,
Fc1ccccc1CN1CCCC2(CCN(c3cnccn3)C2)C1 (stereo not drawn),i,
O=C(c1ccc(Cl)c([N+](=O)[O-])c1)N1CCN(c2ccccc2F)CC1,i,
Cc1noc2c(N3CCOCC3)cc(-c3cccs3)nc12,+,MTase-Glo ctr=2%[85.7 µM]
CCCN1C(=O)c2cc3sc(CC)cc3n2CC1(C)C(=O)NC1CCCCCC1 (stereo not drawn),i,
COc1ccc(N2CCN(C(=O)c3cc(NC(C)=O)cc4nc(C)ccc34)CC2)cc1,+,MTase-Glo ctr=1%
O=C(NCc1cccc(Cl)c1)c1ccc2oc(-c3cccnc3)nc2c1,i,
COc1cncc(Nc2ncc(-c3ccccc3OC)c3c2OCC3)c1,+,MTase-Glo ctr=-3%[85.7 µM]
O=C(O)CCC(=O)N1Cc2ccccc2CC2(CCCN(CC3CCOCC3)C2)C1 (stereo not drawn),i,
Cc1ccc(CCNS(=O)(=O)c2ccc3[nH]c4c(c3c2)CCCC4)cc1,i,
COc1ccc(-c2cc3nc4c(c(=O)n3[nH]2)CN(C(=O)CN(C)S(=O)(=O)c2cnc[nH]2)CC4)cc1,+,MTase-Glo ctr=-6%
CCCn1c(=O)c2ccccc2n2c(=O)n(Cc3ccccc3)nc12,i,
Cc1ccc(CNC(=O)Cn2nc3n(CCCOC(C)C)c(=O)c4ccccc4n3c2=O)cc1,i,
COc1ccc(O)c(CN2CCCC(Nc3ccc(F)cc3)C2)c1 (stereo not drawn),i,
O=C(NCc1ccc2c(c1)OCO2)c1ccc2c(=O)[nH]c3c(C(=O)NCC4CCCO4)sc(=S)n3c2c1 (stereo not drawn),i,
CN1CCC(N2C[C@@H]3C[C@H]2C(=O)N(CC2CC2)c2ccccc2O3)CC1,+,MTase-Glo ctr=-5%[85.7 µM]
SMILES,Methyltransferases,others
Cc1ccc2n1CCN(C(=O)NCCc1ccccc1)C2C(C)C (stereo not drawn),i,
CCOC(=O)c1cccc(NS(=O)(=O)c2ccc3[nH]c(=O)[nH]c3c2)c1,i,
c1ccc(Cn2cc(CN3CCN(c4ccncc4)CC3)c(-c3cc4ccccc4o3)n2)cc1,+,MTase-Glo ctr=5%
Cc1ccc(NS(=O)(=O)c2ccc3[nH]c4c(c3c2)CCCC4)cc1Cl,i,
CCCC1=Nc2cc(C(=O)NCCCN3CCCCC3CC)ccc2Sc2ccc(C)cc21 (stereo not drawn),+,MTase-Glo ctr=-1%
COc1ccc(NS(=O)(=O)c2cc3c(cc2Cl)n(C)c(=O)n3C)cc1,i,
CC(C)OCCCN1C(=O)c2ccc(-c3ccccc3)n2CC1(C)C(=O)NC1CCCCCCC1 (stereo not drawn),i,
COc1ccc(NC(=O)CSc2nnc3n(Cc4ccc(F)cc4)c(=O)c4ccccc4n23)cc1,i,
CC1(C(=O)NC2CCCCCC2)Cn2c(ccc2-c2ccco2)C(=O)N1CCCc1ccccc1 (stereo not drawn),i,
CC1=CC(=O)[C@H]2C(C)(C)CCC[C@]2(C)[C@@]1(O)CO,i,
CC(=O)Nc1cc(-c2cc(C(=O)NCc3cccnc3)c3c(c2)N(C)CCO3)ccn1,+,MTase-Glo ctr=1%[85.7 µM]
Cc1ccc(NC(=O)COc2ccc(-c3nnc4n3CCCC4)cc2)cc1C,i,
CC1CCCC(NC(=O)C2(C)Cn3c(nc4ccccc43)C(=O)N2CCCc2ccccc2)C1C (stereo not drawn),i,
Cc1noc(C)c1[S+](=O)([O-])N1CCn2c(nn(-c3ccc(C(F)(F)F)cc3)c2=O)C1,+,MTase-Glo ctr=-3%

# Source: PubChem
